Assay results: the supplement of paper PMC8728848
This is one part of a sample in which the strongest signals are shown more often than they occur.

Legend:
Experiment in all cases: glycan array binding signal (z-score within array); higher = stronger binding
Conditions in all cases: glycan notation: IUPAC condensed, linker removed
[1] = target: Fuc(a1-2)Gal6S(b1-4)Glc6S
Method in brief: (§1)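 The Consortium for Functional Glycomics database supplied 3228 glycan arrays, of which those lacking an available protein sequence were dropped. The binding signal, a within-array Z-score, was averaged across arrays of the same protein sequence and across linkers. Negative scores can be read as non-binding.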

[2] = target: Fuc(a1-2)[Gal(a1-3)]Gal(b1-3)GlcNAc(b1-3)GalNAc
Method in brief: as §1

[3] = target: Fuc(a1-2)[Gal(a1-4)]Gal(b1-4)GlcNAc
Method in brief: as §1

[4] = target: Fuc(a1-2)[GalNAc(a1-3)]Gal(b1-3)GalNAc(b1-3)Gal(a1-4)Gal(b1-4)Glc
Method in brief: as §1

[5] = target: Fuc(a1-2)[GalNAc(a1-3)]Gal(b1-3)GlcNAc(b1-2)Man(a1-3)[Fuc(a1-2)[GalNAc(a1-3)]Gal(b1-3)GlcNAc(b1-2)Man(a1-6)]Man(b1-4)GlcNAc(b1-4)GlcNAc
Method in brief: as §1

[6] = target: Fuc(a1-2)[GalNAc(a1-3)]Gal(b1-4)[Fuc(a1-3)]GlcNAc
Method in brief: as §1

[7] = target: Fuc(a1-3)[Gal(b1-4)]GlcNAc(b1-2)Man(a1-3)[Fuc(a1-3)[Gal(b1-4)]GlcNAc(b1-2)Man(a1-6)]Man(b1-4)GlcNAc(b1-4)[Fuc(a1-6)]GlcNAc
Method in brief: as §1

[8] = target: Fuc(a1-3)[Gal(b1-4)]GlcNAc(b1-3)Gal(b1-4)[Fuc(a1-3)]GlcNAc
Method in brief: as §1

[9] = target: Gal(a1-2)Gal
Method in brief: as §1

[10] = target: Gal(a1-3)Gal(b1-4)GlcNAc(b1-2)Man(a1-3)[Gal(a1-3)Gal(b1-4)GlcNAc(b1-2)Man(a1-6)]Man(b1-4)GlcNAc(b1-4)GlcNAc
Method in brief: as §1

[11] = target: Gal(b1-3)GlcNAc(b1-2)Man(a1-3)[GlcNAc(b1-4)][Gal(b1-3)GlcNAc(b1-2)Man(a1-6)]Man(b1-4)GlcNAc(b1-4)GlcNAc
Method in brief: as §1

[12] = target: Gal(b1-3)GlcNAc(b1-3)Gal(b1-3)GlcNAc
Method in brief: as §1

[13] = target: Gal(b1-3)[Fuc(a1-4)]GlcNAc
Method in brief: as §1

[14] = target: Gal(b1-3)[Fuc(a1-4)]GlcNAc(b1-3)Gal(b1-3)[Fuc(a1-4)]GlcNAc
Method in brief: as §1

[15] = target: Gal(b1-3)[GlcNAc(b1-6)]GalNAc
Method in brief: as §1

[16] = target: Gal(b1-4)GlcNAc(b1-2)Man(a1-3)[Gal(b1-4)GlcNAc(b1-2)Man(a1-6)]Man(b1-4)GlcNAc(b1-4)GlcNAc
Method in brief: as §1

[17] = target: Gal(b1-4)GlcNAc(b1-2)Man(a1-3)[Gal(b1-4)GlcNAc(b1-2)Man(a1-6)][GlcNAc(b1-4)]Man(b1-4)GlcNAc(b1-4)[Fuc(a1-6)]GlcNAc
Method in brief: as §1

[18] = target: Gal(b1-4)GlcNAc(b1-2)Man(a1-3)[Man(a1-6)]Man(b1-4)GlcNAc(b1-4)GlcNAc
Method in brief: as §1

[19] = target: Gal(b1-4)GlcNAc(b1-2)Man(a1-6)[GlcNAc(b1-2)Man(a1-3)]Man(b1-4)GlcNAc(b1-4)GlcNAc
Method in brief: as §1

[20] = target: Gal(b1-4)GlcNAc(b1-2)[Gal(b1-4)GlcNAc(b1-4)]Man(a1-3)[Gal(b1-4)GlcNAc(b1-2)[Gal(b1-4)GlcNAc(b1-6)]Man(a1-6)]Man(b1-4)GlcNAc(b1-4)GlcNAc
Method in brief: as §1

[21] = target: Gal(b1-4)GlcNAc(b1-2)[Gal(b1-4)GlcNAc(b1-6)]Man(a1-6)[Gal(b1-4)GlcNAc(b1-2)Man(a1-3)]Man(b1-4)GlcNAc(b1-4)[Fuc(a1-6)]GlcNAc
Method in brief: as §1

[22] = target: Gal(b1-4)GlcNAc(b1-3)Gal(b1-4)GlcNAc
Method in brief: as §1

[23] = target: Gal(b1-4)GlcNAc(b1-3)Gal(b1-4)GlcNAc(b1-2)Man(a1-3)[Gal(b1-4)GlcNAc(b1-3)Gal(b1-4)GlcNAc(b1-2)Man(a1-6)]Man(b1-4)GlcNAc(b1-4)GlcNAc
Method in brief: as §1

[24] = target: Gal(b1-4)GlcNAc(b1-3)Gal(b1-4)GlcNAc(b1-2)Man(a1-3)[Gal(b1-4)GlcNAc(b1-3)Gal(b1-4)GlcNAc(b1-2)Man(a1-6)]Man(b1-4)GlcNAc(b1-4)[Fuc(a1-6)]GlcNAc
Method in brief: as §1

[25] = target: Gal(b1-4)GlcNAc(b1-3)Gal(b1-4)GlcNAc(b1-3)Gal(b1-4)GlcNAc(b1-2)Man(a1-3)[Gal(b1-4)GlcNAc(b1-3)Gal(b1-4)GlcNAc(b1-3)Gal(b1-4)GlcNAc(b1-2)Man(a1-6)]Man(b1-4)GlcNAc(b1-4)GlcNAc
Method in brief: as §1

[26] = target: Gal(b1-4)GlcNAc(b1-3)Gal(b1-4)GlcNAc(b1-3)Gal(b1-4)GlcNAc(b1-2)Man(a1-3)[Gal(b1-4)GlcNAc(b1-3)Gal(b1-4)GlcNAc(b1-3)Gal(b1-4)GlcNAc(b1-2)Man(a1-6)]Man(b1-4)GlcNAc(b1-4)[Fuc(a1-6)]GlcNAc
Method in brief: as §1

[27] = target: Gal(b1-4)GlcNAc(b1-3)Gal(b1-4)GlcNAc(b1-3)Gal(b1-4)GlcNAc(b1-3)Gal(b1-4)GlcNAc(b1-2)Man(a1-3)[Gal(b1-4)GlcNAc(b1-3)Gal(b1-4)GlcNAc(b1-3)Gal(b1-4)GlcNAc(b1-3)Gal(b1-4)GlcNAc(b1-2)Man(a1-6)]Man(b1-4)GlcNAc(b1-4)GlcNAc
Method in brief: as §1

B1: PX14367A-bth-493-35-493 (Bacteroides thetaiotaomicron) (protein)
chain: VSSDQVAVAGNAERLFNGAWYNLFEYGTTYANIGYRALQCQDDMMASDVVSRPKYGFNSSYQFNDVAIPSDGRTSFAWYLIYKTIDNCNTAISIKGDSEELRQAQGQALALRAFCYLHLVQHYQFTYLKDKDAPCVPIYTEPTTSGTKPKGKSTVAQVYQQIFDDLNLAQDYLTNYVRKGDGQKFKPNTDVVNGLMARAYLLTGQWGEAAKAAEAARKGYSLMTTTAEYEGFNNISNKEWIWGSPQTLSQSDASYNFYYLDATYVGAYSSFMADPHLMDTFVKGDIRLPLFQWMREGYLGYKKFHMRSDDTADLVLMRSAEMYLIEAEAKVRDGVALDQAVAPLNTLRTARGVGNYDVTGKTKEQVIDEILMERRRELWGEGFGITDVLRNQKAVERMALSEDMQKTEVDCWQEGGSFAKRNPLGHWFLNFPDGKAFSANSSYYLYAIPEKEINANPNL
glycan array binding signal (z-score) [1]: -0.358 | glycan array binding signal (z-score) [2]: -0.51 | glycan array binding signal (z-score) [3]: -0.256 | glycan array binding signal (z-score) [4]: -0.668 | glycan array binding signal (z-score) [5]: 0.408 | glycan array binding signal (z-score) [6]: -0.482 | glycan array binding signal (z-score) [7]: -0.25 | glycan array binding signal (z-score) [8]: -0.421 | glycan array binding signal (z-score) [9]: -0.084 | glycan array binding signal (z-score) [10]: 3.93 | glycan array binding signal (z-score) [11]: 1.39 | glycan array binding signal (z-score) [12]: -0.152 | glycan array binding signal (z-score) [13]: -0.11 | glycan array binding signal (z-score) [14]: -0.392 | glycan array binding signal (z-score) [15]: -0.406 | glycan array binding signal (z-score) [16]: 1.44 | glycan array binding signal (z-score) [17]: -0.354 | glycan array binding signal (z-score) [18]: 3.6 | glycan array binding signal (z-score) [19]: -0.174 | glycan array binding signal (z-score) [20]: -0.334 | glycan array binding signal (z-score) [21]: -0.167 | glycan array binding signal (z-score) [22]: -0.81 | glycan array binding signal (z-score) [23]: 3.94 | glycan array binding signal (z-score) [24]: 7.69 | glycan array binding signal (z-score) [25]: 2.81 | glycan array binding signal (z-score) [26]: 2.6 | glycan array binding signal (z-score) [27]: 1.4
